Results published in ChEMBL document CHEMBL2218924, “A broad activity screen in support of a chemogenomic map for kinase signalling research and drug discovery” (Biochem J, 2013).

How the values were obtained:
[1] = biological target: Platelet-derived growth factor receptor alpha (Homo sapiens) (UniProt P16234); conditions: at 1 µM
[2] = biological target: Platelet-derived growth factor receptor alpha (Homo sapiens) (UniProt P16234); conditions: at 10 µM
[3] = biological target: Platelet-derived growth factor receptor beta (Homo sapiens) (UniProt P09619); conditions: at 1 µM
Platelet-derived growth factor receptor beta (Homo sapiens), sequence (P09619 whole entry): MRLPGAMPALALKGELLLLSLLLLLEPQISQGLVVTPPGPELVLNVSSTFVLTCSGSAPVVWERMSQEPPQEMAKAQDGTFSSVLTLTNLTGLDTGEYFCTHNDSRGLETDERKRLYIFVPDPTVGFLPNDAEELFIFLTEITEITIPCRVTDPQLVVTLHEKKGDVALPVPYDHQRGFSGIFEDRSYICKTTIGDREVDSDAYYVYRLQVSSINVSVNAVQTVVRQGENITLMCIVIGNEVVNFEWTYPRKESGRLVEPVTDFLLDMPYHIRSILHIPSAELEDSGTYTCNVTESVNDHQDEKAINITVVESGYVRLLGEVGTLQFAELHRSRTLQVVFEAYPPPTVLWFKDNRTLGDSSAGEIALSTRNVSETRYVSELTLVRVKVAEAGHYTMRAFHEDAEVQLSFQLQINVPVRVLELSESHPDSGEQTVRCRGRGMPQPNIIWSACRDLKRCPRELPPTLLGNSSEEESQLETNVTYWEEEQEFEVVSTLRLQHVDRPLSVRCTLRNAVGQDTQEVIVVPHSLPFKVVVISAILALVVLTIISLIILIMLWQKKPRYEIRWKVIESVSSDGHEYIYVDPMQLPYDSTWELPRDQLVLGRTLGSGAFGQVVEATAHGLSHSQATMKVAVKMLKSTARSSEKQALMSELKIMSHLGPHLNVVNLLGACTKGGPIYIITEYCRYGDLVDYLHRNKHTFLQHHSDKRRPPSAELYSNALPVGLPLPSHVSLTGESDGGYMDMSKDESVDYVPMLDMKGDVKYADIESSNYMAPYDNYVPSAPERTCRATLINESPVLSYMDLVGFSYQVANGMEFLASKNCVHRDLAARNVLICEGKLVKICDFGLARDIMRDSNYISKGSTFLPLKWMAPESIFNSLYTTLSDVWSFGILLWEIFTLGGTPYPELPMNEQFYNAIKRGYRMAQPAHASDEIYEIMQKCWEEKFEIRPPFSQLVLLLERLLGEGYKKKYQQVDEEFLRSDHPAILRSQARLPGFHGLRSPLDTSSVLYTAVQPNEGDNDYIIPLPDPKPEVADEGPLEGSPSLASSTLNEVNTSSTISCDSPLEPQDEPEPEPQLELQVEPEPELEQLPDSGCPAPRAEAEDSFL

[4] = biological target: Platelet-derived growth factor receptor beta (Homo sapiens) (UniProt P09619); conditions: at 10 µM
[5] = biological target: T1, 3-phosphoinositide-dependent protein kinase 1 (Homo sapiens) (UniProt O15530); conditions: at 1 µM
T1 sequence (whole entry): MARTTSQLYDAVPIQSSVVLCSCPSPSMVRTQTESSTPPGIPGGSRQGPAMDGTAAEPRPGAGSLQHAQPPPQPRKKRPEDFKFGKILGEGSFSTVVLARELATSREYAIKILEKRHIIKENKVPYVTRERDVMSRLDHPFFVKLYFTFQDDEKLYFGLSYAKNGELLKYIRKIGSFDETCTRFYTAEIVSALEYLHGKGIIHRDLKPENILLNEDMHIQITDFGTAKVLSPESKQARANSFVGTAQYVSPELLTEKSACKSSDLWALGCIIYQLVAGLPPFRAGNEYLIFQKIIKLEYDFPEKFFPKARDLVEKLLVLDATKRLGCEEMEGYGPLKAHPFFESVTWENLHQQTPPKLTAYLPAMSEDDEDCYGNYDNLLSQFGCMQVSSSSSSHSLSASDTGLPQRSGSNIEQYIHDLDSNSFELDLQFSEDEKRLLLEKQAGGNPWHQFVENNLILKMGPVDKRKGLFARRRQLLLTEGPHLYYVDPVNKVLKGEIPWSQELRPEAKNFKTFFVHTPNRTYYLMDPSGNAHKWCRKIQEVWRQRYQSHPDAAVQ

[6] = biological target: T1, 3-phosphoinositide-dependent protein kinase 1 (Homo sapiens); conditions: at 10 µM
[7] = biological target: cAMP-dependent protein kinase catalytic subunit alpha (Homo sapiens) (UniProt P17612); conditions: at 1 µM
[8] = biological target: cAMP-dependent protein kinase catalytic subunit alpha (Homo sapiens) (UniProt P17612); conditions: at 10 µM
[9] = biological target: RAC-gamma serine/threonine-protein kinase (Homo sapiens) (UniProt Q9Y243); conditions: at 1 µM
RAC-gamma serine/threonine-protein kinase (Homo sapiens), sequence (Q9Y243 whole entry): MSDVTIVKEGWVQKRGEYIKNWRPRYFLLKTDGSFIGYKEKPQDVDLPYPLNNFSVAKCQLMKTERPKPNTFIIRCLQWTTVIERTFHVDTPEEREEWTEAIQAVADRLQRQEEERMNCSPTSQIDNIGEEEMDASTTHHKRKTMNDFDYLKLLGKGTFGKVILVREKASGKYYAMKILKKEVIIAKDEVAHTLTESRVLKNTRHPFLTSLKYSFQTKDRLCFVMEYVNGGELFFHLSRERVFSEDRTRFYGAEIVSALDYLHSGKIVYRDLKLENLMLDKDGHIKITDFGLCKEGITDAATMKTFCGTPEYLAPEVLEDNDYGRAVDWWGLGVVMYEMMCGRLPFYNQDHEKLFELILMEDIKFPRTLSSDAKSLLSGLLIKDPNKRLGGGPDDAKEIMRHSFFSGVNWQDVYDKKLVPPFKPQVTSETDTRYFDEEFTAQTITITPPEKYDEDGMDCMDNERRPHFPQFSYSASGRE

[10] = biological target: RAC-gamma serine/threonine-protein kinase (Homo sapiens) (UniProt Q9Y243); conditions: at 10 µM
[11] = biological target: Protein kinase C alpha type (Homo sapiens) (UniProt P17252); conditions: at 1 µM
[12] = biological target: Protein kinase C alpha type (Homo sapiens) (UniProt P17252); conditions: at 10 µM
[13] = biological target: Protein kinase C beta type (Homo sapiens) (UniProt P05771); conditions: at 1 µM
Protein kinase C beta type (Homo sapiens), sequence (P05771 2-671 limits assumed): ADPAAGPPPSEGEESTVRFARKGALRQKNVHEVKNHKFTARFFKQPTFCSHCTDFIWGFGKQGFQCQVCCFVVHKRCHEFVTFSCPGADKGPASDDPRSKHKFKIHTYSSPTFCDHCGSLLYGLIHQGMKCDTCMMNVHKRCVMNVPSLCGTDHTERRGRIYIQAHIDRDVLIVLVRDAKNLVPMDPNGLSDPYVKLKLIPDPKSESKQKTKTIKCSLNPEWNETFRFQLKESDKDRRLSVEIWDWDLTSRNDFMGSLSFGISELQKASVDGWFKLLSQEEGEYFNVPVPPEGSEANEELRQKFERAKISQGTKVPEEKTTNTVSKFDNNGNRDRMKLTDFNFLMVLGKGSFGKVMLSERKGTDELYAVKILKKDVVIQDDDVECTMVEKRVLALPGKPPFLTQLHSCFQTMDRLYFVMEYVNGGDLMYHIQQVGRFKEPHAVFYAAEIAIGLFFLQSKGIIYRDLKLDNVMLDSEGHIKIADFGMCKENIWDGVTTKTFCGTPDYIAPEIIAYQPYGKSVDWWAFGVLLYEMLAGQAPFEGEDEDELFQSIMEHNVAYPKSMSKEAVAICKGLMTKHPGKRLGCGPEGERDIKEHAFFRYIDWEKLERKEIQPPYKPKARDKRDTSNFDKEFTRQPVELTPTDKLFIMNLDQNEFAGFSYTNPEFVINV

[14] = biological target: Protein kinase C beta type (Homo sapiens) (UniProt P05771); conditions: at 10 µM
[15] = biological target: Protein kinase C beta type (Homo sapiens) (UniProt P05771); conditions: at 1 µM; remark: listed apart in the source
[16] = biological target: Protein kinase C beta type (Homo sapiens) (UniProt P05771); conditions: at 10 µM; remark: listed apart in the source
[17] = biological target: Protein kinase C gamma type (Homo sapiens) (UniProt P05129); conditions: at 1 µM
[18] = biological target: Protein kinase C delta type (Homo sapiens) (UniProt Q05655); conditions: at 1 µM
Protein kinase C delta type (Homo sapiens), sequence (Q05655 whole entry, looked up): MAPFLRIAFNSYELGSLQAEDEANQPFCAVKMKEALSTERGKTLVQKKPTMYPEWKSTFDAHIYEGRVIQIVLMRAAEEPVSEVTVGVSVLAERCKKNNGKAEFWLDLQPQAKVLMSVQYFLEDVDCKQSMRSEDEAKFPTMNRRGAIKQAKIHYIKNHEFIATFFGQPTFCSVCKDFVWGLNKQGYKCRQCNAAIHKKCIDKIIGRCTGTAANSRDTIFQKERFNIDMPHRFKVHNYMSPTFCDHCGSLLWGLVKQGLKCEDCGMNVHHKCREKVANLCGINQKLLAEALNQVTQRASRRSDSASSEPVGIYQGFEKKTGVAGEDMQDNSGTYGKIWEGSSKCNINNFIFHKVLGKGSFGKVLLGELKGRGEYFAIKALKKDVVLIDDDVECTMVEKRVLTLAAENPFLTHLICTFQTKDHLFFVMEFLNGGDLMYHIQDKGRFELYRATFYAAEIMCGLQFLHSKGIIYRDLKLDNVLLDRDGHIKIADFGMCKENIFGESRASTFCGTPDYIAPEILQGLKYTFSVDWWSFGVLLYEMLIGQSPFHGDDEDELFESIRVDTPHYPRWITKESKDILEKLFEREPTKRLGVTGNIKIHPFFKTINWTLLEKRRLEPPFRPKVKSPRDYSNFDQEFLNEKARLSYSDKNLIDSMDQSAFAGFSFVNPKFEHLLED

[19] = biological target: Protein kinase C delta type (Homo sapiens) (UniProt Q05655); conditions: at 10 µM
[20] = biological target: Protein kinase C gamma type (Homo sapiens) (UniProt P05129); conditions: at 10 µM

Platelet-derived growth factor receptor alpha (Homo sapiens), sequence (P16234 whole entry): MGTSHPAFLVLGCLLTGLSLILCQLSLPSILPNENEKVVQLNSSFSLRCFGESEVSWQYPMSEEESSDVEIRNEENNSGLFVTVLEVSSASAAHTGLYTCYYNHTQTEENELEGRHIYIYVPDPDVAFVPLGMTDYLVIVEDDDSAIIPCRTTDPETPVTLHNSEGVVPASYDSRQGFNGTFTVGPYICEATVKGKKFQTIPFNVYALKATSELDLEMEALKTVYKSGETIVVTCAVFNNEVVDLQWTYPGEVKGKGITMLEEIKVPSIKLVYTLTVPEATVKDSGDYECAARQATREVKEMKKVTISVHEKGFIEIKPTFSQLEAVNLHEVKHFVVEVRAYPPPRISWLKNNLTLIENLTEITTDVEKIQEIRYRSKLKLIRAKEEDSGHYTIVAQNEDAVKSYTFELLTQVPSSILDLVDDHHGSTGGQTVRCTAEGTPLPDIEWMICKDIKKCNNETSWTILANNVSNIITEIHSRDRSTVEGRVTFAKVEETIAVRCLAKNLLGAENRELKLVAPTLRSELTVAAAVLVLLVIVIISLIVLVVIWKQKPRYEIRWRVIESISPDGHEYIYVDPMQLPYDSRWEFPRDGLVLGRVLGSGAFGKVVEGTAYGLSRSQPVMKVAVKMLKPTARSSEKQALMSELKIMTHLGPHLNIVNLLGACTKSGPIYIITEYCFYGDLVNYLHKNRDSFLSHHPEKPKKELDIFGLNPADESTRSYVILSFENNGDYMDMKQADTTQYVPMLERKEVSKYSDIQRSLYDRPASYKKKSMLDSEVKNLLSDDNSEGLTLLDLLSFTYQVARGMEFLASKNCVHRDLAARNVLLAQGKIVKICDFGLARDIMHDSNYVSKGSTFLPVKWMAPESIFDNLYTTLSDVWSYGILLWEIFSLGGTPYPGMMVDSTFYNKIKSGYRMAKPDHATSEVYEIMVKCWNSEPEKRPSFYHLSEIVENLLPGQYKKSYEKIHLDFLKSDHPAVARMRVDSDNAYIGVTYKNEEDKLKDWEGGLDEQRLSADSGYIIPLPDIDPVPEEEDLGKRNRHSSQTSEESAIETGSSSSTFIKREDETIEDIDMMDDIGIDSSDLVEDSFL

SMILES: O=C1c2ccccc2-[n+]2ccc3c([nH]c4ccccc43)c21
- residual activity [1]: 107%
- residual activity [2]: 103%
- residual activity [3]: 110%
- residual activity [4]: 102%
- residual activity [5]: 100%
- residual activity [6]: 102%
- residual activity [7]: 94%
- residual activity [8]: 98%
- residual activity [9]: 112%
- residual activity [10]: 87%
- residual activity [11]: 106%
- residual activity [12]: 98%
- residual activity [13]: 102%
- residual activity [14]: 97%
- residual activity [15]: 93%
- residual activity [16]: 88%
- residual activity [17]: 97%
- residual activity [18]: 101%
- residual activity [19]: 104%

SMILES: CCN(CC)C(=O)c1ccc(Nc2nc(OCC3CCCCC3)c3nc[nH]c3n2)cc1
- residual activity [1]: 65%
- residual activity [2]: 18%
- residual activity [3]: 63%
- residual activity [4]: 14%
- residual activity [5]: 20%
- residual activity [6]: 3%
- residual activity [7]: 80%
- residual activity [8]: 52%
- residual activity [10]: 40%
- residual activity [11]: 95%
- residual activity [12]: 58%
- residual activity [17]: 46%
- residual activity [20]: 13%
- residual activity [18]: 78%
- residual activity [19]: 26%

SMILES: CC(=O)c1ccc(N2CCOCC2)cc1O
- residual activity [2]: 107%
- residual activity [3]: 112%
- residual activity [4]: 105%
- residual activity [7]: 87%
- residual activity [8]: 96%
- residual activity [9]: 106%
- residual activity [10]: 104%
- residual activity [11]: 101%
- residual activity [12]: 102%
- residual activity [13]: 107%
- residual activity [14]: 101%
- residual activity [15]: 100%
- residual activity [16]: 93%
- residual activity [17]: 109%
- residual activity [20]: 108%
- residual activity [18]: 101%
- residual activity [19]: 103%

SMILES: Oc1ccc(Nc2nc(-c3ccc(Cl)cc3)cs2)cc1
- residual activity [1]: 87%
- residual activity [2]: 83%
- residual activity [3]: 117%
- residual activity [4]: 137%
- residual activity [5]: 115%
- residual activity [6]: 102%
- residual activity [7]: 100%
- residual activity [8]: 129%
- residual activity [9]: 123%
- residual activity [10]: 104%
- residual activity [11]: 110%
- residual activity [12]: 101%
- residual activity [14]: 112%
- residual activity [15]: 121%
- residual activity [16]: 101%
- residual activity [17]: 102%
- residual activity [20]: 105%
- residual activity [18]: 105%
- residual activity [19]: 110%

SMILES: O=C(O)c1ccc2c3c1cccc3c(=O)n1c3ccccc3nc21
- residual activity [1]: 113%
- residual activity [2]: 114%
- residual activity [4]: 108%
- residual activity [5]: 108%
- residual activity [6]: 82%
- residual activity [7]: 73%
- residual activity [8]: 89%
- residual activity [9]: 102%
- residual activity [10]: 82%
- residual activity [11]: 99%
- residual activity [12]: 98%
- residual activity [13]: 125%
- residual activity [14]: 113%
- residual activity [15]: 115%
- residual activity [16]: 100%
- residual activity [17]: 94%
- residual activity [20]: 74%
- residual activity [18]: 100%
- residual activity [19]: 107%

SMILES: Nc1nc(Nc2ccc(S(N)(=O)=O)cc2)nn1C(=S)Nc1c(F)cccc1F
- residual activity [1]: 82%
- residual activity [2]: 39%
- residual activity [3]: 83%
- residual activity [4]: 24%
- residual activity [5]: 3%
- residual activity [6]: 0%
- residual activity [7]: 53%
- residual activity [8]: 16%
- residual activity [11]: 51%
- residual activity [12]: 18%
- residual activity [13]: 84%
- residual activity [14]: 38%
- residual activity [15]: 88%
- residual activity [16]: 78%
- residual activity [17]: 71%
- residual activity [20]: 66%
- residual activity [18]: 10%
- residual activity [19]: 9%

SMILES: N#CCCc1ccc2c(c1)-c1[nH]c3ccc([N+](=O)[O-])cc3c1CC(=O)N2
- residual activity [5]: 17%
- residual activity [6]: 6%
- residual activity [18]: 68%
- residual activity [19]: 57%

SMILES: Cc1cc(Nc2nc(-c3ccccc3)nc3ccccc23)n[nH]1
- residual activity [2]: 26%
- residual activity [3]: 79%
- residual activity [4]: 28%
- residual activity [5]: 94%
- residual activity [6]: 39%
- residual activity [8]: 70%
- residual activity [10]: 46%
- residual activity [12]: 63%
- residual activity [13]: 109%
- residual activity [15]: 106%
- residual activity [20]: 51%
